Reference: the supplement of paper PMC10849652
Targets with a hit are over-represented here; the source holds about 8,800 in all. About 0.5% of all pairs of compound and target were hits. A number with no mark means an inactive call.

Key:
Experiment in all cases: log2 fold change, soluble protein after heating vs DMSO (PISA); higher = thermal stabilisation; K562 lysate, 10 uM; active = over 0.2 and 3.5 SD of the protein, either way, in both replicates (recomputed)
[1] = compound: CS(=O)(=O)CCNCc1ccc(-c2ccc3ncnc(Nc4ccc(OCc5cccc(F)c5)c(Cl)c4)c3c2)o1 [lapatinib]
In short: (§1)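 Quantification was by TMTpro 16plex LC-MS/MS with equalised channel sums, applied to the supernatant after 21,000xg for 90 min. Samples were crude K562 extract at 1 mg/mL protein in PBS pH 7.4 with 1 mM MgCl2, treated with 10 μM compound for 30 min, heated for 3 min across 48°C-58°C, pooled and brought to 0.5% NP-40 at 4°C. Values are log-two fold changes in thermal stability relative to solvent controls, from duplicates.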

[2] = compound: CS(=O)(=O)N1CCN(Cc2cc3nc(-c4cccc5[nH]ncc45)nc(N4CCOCC4)c3s2)CC1 [pictilisib]
In short: as §1

[3] = compound: C[C@@H](Oc1cc(-c2cnn(C3CCNCC3)c2)cnc1N)c1c(Cl)ccc(F)c1Cl [crizotinib]
In short: as §1

[4] = compound: C[C@H](C1=CC=C(C=C1)C(=O)NC2=C3C=CNC3=NC=C2)N
In short: as §1

[5] = compound: C[C@H](Nc1ncnc2nc[nH]c12)c1cc2cccc(Cl)c2c(=O)n1-c1ccccc1 [duvelisib]
In short: as §1

[6] = compound: Cc1cc(Nc2cc(CN3CCOCC3)c3nc(C)c(Cc4ccc(Cl)cc4F)n3n2)n[nH]1 [gandotinib]
In short: as §1

[7] = compound: Cc1cc(Nc2cc(N3CCN(C)CC3)nc(Sc3ccc(NC(=O)C4CC4)cc3)n2)n[nH]1 [tozasertib]
In short: as §1

[8] = compound: Cc1ccc(-n2nc(C(C)(C)C)cc2NC(=O)Nc2ccc(OCCN3CCOCC3)c3ccccc23)cc1 [doramapimod]
In short: as §1

[9] = compound: Cc1ccc(NC(=O)c2ccc(CN3CC[C@H](N(C)C)C3)c(C(F)(F)F)c2)cc1Nc1nccc(-c2cncnc2)n1 [bafetinib]
In short: as §1

[10] = compound: Cc1cccc(CC(=O)N2CCc3c2ccc(-c2cn(C)c4ncnc(N)c24)c3F)n1
In short: as §1

[11] = compound: Cc1cn(-c2cc(NC(=O)c3ccc(C)c(Nc4nccc(-c5cccnc5)n4)c3)cc(C(F)(F)F)c2)cn1 [nilotinib]
In short: as §1

[12] = compound: Cc1nc(Nc2n[nH]c3c2CN(C(=O)N[C@H](CN(C)C)c2ccccc2)C3(C)C)c2sccc2n1
In short: as §1

[13] = compound: Cc1nc(Nc2ncc(C(=O)Nc3c(C)cccc3Cl)s2)cc(N2CCN(CCO)CC2)n1 [dasatinib]
In short: as §1

[14] = compound: Cc1ncc(-c2ccnc(Nc3ccc(S(C)(=O)=O)cc3)n2)n1C(C)C
In short: as §1

[15] = compound: Cn1cc(-c2ccc3c(c2)CCN3C(=O)Cc2cccc(C(F)(F)F)c2)c2c(N)ncnc21
In short: as §1

[16] = compound: Cn1cc(CNCC2CCN(c3ncc(C(=O)NO)cn3)CC2)c2ccccc21 [quisinostat]
In short: as §1

[17] = compound: Cn1cncc1[C@@](N)(c1ccc(Cl)cc1)c1ccc2c(c1)c(-c1cccc(Cl)c1)cc(=O)n2C [tipifarnib]
In short: as §1

[18] = compound: NC(=O)Nc1cc(-c2cccc(F)c2)sc1C(=O)N[C@H]1CCCNC1
In short: as §1

[19] = compound: NC(=O)c1cnc(N[C@@H]2CCCC[C@@H]2N)nc1Nc1cccc(-n2nccn2)c1
In short: as §1

[20] = compound: NC1(c2ccc(-c3nc4ccn5c(=O)[nH]nc5c4cc3-c3ccccc3)cc2)CCC1
In short: as §1

UniProt Q5XPI4, sequence (Q5XPI4 whole entry, looked up): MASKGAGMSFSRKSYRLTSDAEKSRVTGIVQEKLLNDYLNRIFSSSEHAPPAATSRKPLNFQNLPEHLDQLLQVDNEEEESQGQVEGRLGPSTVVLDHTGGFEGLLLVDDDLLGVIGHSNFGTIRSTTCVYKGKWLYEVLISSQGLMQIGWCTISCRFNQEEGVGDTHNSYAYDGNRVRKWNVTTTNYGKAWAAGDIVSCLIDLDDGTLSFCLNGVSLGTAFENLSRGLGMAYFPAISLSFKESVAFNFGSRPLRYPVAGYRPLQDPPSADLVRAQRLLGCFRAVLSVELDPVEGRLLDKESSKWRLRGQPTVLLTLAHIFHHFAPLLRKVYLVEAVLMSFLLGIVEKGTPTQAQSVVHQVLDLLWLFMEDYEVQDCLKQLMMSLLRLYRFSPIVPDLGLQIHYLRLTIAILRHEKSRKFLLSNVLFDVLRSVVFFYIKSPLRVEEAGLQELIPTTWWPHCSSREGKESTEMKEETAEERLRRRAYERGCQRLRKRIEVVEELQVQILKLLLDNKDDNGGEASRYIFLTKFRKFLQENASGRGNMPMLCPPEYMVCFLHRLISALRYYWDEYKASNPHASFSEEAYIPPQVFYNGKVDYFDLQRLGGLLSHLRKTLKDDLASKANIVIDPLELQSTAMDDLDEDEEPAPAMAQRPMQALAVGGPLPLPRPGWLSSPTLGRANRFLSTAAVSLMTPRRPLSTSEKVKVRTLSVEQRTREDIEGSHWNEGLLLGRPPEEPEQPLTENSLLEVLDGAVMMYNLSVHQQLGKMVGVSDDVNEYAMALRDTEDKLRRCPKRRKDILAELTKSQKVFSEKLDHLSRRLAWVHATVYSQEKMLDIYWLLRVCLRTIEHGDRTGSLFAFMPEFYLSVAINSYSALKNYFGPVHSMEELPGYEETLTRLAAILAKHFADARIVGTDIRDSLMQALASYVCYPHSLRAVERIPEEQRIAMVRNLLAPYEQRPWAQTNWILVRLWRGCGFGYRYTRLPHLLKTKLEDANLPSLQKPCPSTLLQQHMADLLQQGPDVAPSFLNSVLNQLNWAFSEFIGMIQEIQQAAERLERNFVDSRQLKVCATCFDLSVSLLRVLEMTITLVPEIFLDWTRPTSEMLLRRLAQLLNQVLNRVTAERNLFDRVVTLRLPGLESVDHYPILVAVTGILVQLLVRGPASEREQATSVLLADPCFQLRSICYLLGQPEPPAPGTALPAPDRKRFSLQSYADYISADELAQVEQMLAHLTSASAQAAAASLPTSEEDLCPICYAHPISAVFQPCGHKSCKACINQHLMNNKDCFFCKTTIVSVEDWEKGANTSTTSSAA
UniProt O14730, sequence (O14730 whole entry, looked up): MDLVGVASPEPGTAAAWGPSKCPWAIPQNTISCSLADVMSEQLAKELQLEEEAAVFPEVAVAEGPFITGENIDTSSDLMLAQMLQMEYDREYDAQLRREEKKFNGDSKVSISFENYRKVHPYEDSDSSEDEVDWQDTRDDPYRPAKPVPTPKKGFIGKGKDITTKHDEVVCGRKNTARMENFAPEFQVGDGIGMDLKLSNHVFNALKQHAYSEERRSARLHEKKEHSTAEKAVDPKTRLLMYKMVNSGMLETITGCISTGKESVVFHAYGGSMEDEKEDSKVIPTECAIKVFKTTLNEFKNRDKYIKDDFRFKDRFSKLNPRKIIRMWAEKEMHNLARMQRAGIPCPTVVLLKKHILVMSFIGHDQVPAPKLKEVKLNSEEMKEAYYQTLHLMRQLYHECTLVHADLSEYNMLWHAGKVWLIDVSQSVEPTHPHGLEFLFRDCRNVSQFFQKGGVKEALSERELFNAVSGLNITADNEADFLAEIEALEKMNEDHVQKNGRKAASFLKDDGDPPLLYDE
UniProt Q04864, sequence (Q04864 whole entry, looked up): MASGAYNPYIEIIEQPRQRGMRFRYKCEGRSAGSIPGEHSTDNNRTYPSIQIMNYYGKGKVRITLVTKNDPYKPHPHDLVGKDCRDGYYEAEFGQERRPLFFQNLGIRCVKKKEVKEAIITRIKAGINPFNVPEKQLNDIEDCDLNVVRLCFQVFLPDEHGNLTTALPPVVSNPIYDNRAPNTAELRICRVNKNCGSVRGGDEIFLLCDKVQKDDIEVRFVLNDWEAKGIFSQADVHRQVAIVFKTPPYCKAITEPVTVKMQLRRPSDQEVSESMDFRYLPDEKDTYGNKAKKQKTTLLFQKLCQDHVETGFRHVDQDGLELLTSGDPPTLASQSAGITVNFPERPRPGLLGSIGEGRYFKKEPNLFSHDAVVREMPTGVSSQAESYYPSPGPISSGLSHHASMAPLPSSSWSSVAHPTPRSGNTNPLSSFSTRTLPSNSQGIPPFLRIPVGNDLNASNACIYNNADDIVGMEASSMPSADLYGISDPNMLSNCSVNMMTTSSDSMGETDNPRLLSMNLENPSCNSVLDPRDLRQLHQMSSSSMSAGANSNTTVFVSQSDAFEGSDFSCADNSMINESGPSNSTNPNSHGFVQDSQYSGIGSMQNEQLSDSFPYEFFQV
UniProt Q7L523, sequence (Q7L523 whole entry, looked up): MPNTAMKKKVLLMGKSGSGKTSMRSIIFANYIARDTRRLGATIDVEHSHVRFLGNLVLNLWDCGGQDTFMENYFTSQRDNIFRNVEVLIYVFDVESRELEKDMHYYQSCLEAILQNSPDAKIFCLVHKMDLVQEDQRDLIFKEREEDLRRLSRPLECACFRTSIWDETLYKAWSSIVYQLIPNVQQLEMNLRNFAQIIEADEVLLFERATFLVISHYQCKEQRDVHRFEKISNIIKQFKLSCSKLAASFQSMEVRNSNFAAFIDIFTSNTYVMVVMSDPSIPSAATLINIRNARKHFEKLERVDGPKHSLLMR
UniProt Q92930, sequence (Q92930 whole entry, looked up): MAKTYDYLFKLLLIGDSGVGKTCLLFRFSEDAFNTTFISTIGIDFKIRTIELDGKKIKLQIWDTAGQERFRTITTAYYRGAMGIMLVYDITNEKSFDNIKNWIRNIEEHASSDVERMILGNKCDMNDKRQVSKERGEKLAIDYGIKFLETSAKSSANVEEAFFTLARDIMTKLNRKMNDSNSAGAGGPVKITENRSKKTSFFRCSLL
UniProt Q6UVJ0, sequence (Q6UVJ0 whole entry, looked up): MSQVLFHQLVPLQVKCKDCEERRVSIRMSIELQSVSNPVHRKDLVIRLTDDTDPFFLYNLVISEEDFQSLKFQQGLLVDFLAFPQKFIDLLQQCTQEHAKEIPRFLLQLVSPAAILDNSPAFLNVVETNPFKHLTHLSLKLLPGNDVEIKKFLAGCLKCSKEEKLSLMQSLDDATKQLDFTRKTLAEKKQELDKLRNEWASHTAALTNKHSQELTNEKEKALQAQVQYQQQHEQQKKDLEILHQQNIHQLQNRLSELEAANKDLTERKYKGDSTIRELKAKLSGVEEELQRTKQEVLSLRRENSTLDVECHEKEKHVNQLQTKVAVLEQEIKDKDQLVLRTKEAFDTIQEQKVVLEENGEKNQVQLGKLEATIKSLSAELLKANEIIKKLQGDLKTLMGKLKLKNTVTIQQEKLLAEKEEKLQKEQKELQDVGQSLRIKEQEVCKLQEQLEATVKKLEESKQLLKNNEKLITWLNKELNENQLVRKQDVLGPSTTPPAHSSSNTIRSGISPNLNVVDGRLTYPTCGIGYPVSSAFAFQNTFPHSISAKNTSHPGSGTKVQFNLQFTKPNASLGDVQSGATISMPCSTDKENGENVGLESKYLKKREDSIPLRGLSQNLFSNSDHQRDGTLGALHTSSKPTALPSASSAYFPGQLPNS
UniProt P38159, sequence (P38159 whole entry, looked up): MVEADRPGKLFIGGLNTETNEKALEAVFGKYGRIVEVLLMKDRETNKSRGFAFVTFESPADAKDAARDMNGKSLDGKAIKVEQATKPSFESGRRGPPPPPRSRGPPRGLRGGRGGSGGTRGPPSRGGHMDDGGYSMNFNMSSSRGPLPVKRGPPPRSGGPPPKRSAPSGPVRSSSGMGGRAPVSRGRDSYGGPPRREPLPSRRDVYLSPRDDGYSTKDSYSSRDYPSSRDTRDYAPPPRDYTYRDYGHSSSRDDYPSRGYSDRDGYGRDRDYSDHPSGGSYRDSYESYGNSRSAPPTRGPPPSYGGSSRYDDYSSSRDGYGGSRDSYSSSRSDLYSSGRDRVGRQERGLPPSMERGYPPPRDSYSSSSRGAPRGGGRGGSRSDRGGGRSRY
UniProt Q9NW64, sequence (Q9NW64 whole entry, looked up): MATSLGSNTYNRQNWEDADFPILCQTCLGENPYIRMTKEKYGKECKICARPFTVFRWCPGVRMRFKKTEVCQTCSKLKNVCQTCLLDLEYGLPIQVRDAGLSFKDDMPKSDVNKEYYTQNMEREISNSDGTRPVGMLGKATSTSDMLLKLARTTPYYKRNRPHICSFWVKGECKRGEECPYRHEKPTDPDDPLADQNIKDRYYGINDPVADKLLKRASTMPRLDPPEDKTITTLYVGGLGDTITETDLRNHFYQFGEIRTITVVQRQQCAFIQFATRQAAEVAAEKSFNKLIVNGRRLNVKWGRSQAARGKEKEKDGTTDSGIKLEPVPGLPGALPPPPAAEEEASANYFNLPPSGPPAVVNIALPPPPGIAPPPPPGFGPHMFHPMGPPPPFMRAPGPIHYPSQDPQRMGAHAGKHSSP
UniProt Q5TBB1, sequence (Q5TBB1 whole entry, looked up): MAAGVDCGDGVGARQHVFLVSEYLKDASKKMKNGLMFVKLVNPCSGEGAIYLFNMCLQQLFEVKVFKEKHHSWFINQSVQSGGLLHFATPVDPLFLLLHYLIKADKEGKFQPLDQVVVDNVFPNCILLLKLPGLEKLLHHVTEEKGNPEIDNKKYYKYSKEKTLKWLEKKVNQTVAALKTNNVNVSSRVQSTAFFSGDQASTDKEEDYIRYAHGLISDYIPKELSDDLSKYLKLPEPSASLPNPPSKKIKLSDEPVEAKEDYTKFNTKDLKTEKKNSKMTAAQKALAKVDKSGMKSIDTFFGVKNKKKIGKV

Target | log2 fold change [1] | log2 fold change [2] | log2 fold change [3] | log2 fold change [4] | log2 fold change [5] | log2 fold change [6] | log2 fold change [7] | log2 fold change [8] | log2 fold change [9] | log2 fold change [10] | log2 fold change [11] | log2 fold change [12] | log2 fold change [13] | log2 fold change [14] | log2 fold change [15] | log2 fold change [16] | log2 fold change [17] | log2 fold change [18] | log2 fold change [19] | log2 fold change [20]
SAMHD1 (UniProt Q9Y3Z3) | 0.02 | -0.071 | -0.033 | -0.038 | 0.013 | -0.029 | 0.032 | -0.005 | -0.071 | 0.028 | -0.006 | 0.008 | -0.026 | 0.013 | 0.066 | -0.02 | 0.03 | 0.054 | 0.046 | 0.004
RNF123 (UniProt Q5XPI4) | -0.013 | -0.029 | -0.015 | -0.04 | -0.068 | -0.122 | 0.029 | 0.039 | -0.002 | 0.011 | 0.012 | -0.013 | -0.059 | 0.022 | 0.054 | -0.046 | -0.006 | 0.04 | 0.019 | 0.01
SDHA (UniProt P31040) | 0.004 | -0.011 | -0.008 | -0.004 | 0.013 | 0.03 | 0.006 | 0.024 | 0.026 | -0.017 | 0.035 | 0.009 | 0.016 | 0.004 | -0.033 | -0.022 | -0.034 | -0.037 | -0.013 | 0.007
RNASEH2B (UniProt Q5TBB1) | 0.001 | 0.039 | -0.049 | 0.126 | 0.03 | -0.126 | 0.055 | 0.041 | 0.027 | -0.064 | 0.024 | 0.007 | -0.024 | -0.001 | -0.011 | -0.059 | -0.009 | 0.037 | 0.004 | -0.015
REL isoform 2 (UniProt Q04864) | 0.014 | 0.005 | -0.025 | 0.32 (active) | 0.001 | 0.074 | 0.052 | 0.023 | -0.04 | -0.072 | 0.009 | -0.032 | -0.015 | -0.041 | 0.056 | -0.005 | 0.014 | 0.005 | -0.009 | -0.017
RBMX (UniProt P38159) | 0.002 | 0.012 | 0.022 | 0.011 | 0.033 | -0.003 | 0.013 | 0.008 | 0.068 | 0.022 | 0.034 | -0.079 | -0.029 | -0.052 | -0.007 | 0.042 | 0.005 | 0.014 | 0.033 | -0.021
RAB8B (UniProt Q92930) | 0.065 | -0.018 | 0.034 | 0.037 | 0.098 | -0.289 (active) | 0.003 | -0.013 | 0.088 | -0.079 | -0.136 | -0.011 | -0.038 | -0.033 | -0.096 | -0.035 | 0.075 | 0.019 | 0.099 | 0.029
RRAGA (UniProt Q7L523) | 0 | -0.06 | -0.084 | 0.075 | 0.063 | -0.035 | -0.033 | -0.058 | -0.018 | -0.02 | -0.144 | 0.032 | -0.025 | -0.065 | 0.024 | -0.045 | 0.109 | 0.082 | 0.033 | -0.04
RBM22 (UniProt Q9NW64) | -0.01 | -0.011 | 0.038 | 0.034 | 0.008 | -0.019 | 0.026 | 0.072 | 0.001 | -0.016 | -0.045 | 0.024 | -0.072 | -0.006 | 0.057 | -0.022 | -0.036 | -0.027 | 0.01 | 0.033
RPN2 (UniProt P04844) | -0.048 | -0.006 | -0.004 | -0.074 | -0.003 | 0.039 | -0.003 | 0 | -0.032 | 0.06 | -0.011 | 0.005 | -0.008 | -0.013 | -0.006 | 0.049 | -0.015 | -0.001 | 0.011 | -0.003
SASS6 (UniProt Q6UVJ0) | 0.001 | -0.056 | -0.01 | 0.099 | -0.018 | -0.076 | 0.004 | -0.01 | -0.032 | -0.054 | -0.032 | 0.01 | -0.083 | 0.017 | 0.008 | -0.045 | -0.03 | 0.03 | 0.044 | 0.003
RAP1GAP isoform 4 (UniProt P47736) | -0.019 | -0.018 | -0.044 | 0.044 | -0.032 | -0.044 | -0.009 | -0.001 | -0.069 | 0.007 | -0.002 | -0.015 | 0 | 0.017 | 0.028 | -0.046 | -0.013 | 0.029 | -0.021 | -0.034
RAB6D (UniProt Q53S08) | 0.005 | -0.008 | -0.036 | -0.058 | 0 | 0.189 | 0.015 | -0.001 | -0.136 | 0.154 | -0.028 | -0.019 | -0.004 | 0.111 | -0.008 | -0.056 | -0.162 | -0.006 | -0.013 | -0.064
SBF1 isoform 4 (UniProt O95248) | -0.029 | -0.075 | 0.088 | 0.07 | -0.039 | -0.066 | 0 | -0.004 | -0.061 | 0.006 | -0.018 | -0.041 | 0.092 | -0.046 | 0.047 | -0.103 | 0.162 | 0.12 | 0.039 | 0.091
RIOK3 (UniProt O14730) | 0.026 | -0.032 | -0.031 | 0.021 | -0.007 | -0.009 | -0.008 | 0.036 | -0.021 | 0.008 | 0.017 | -0.027 | -0.05 | -0.076 | 0.002 | -0.063 | 0.008 | 0.01 | 0.009 | 0.014
RPL8 (UniProt P62917) | -0.005 | 0.01 | 0.059 | 0.147 | 0.008 | -0.072 | 0.033 | -0.038 | 0.071 | -0.051 | -0.005 | -0.004 | 0.035 | -0.028 | -0.013 | 0.222 (active) | 0.027 | -0.019 | -0.008 | -0.006
